Values joined by “and” are separate entries in the source; they are usually repeats but may differ in a detail not shown here. Equal values may be shown once. For part of these data: Measured potencies and affinities stand elsewhere.

In ChEMBL document CHEMBL3988442, “University of Dundee, Small-Polar-MMV Screening Library” (2021) one finds Percent Effect data, which are given here for 5 compounds.

Common to all, as to set-up: scale not given: direction of the effect not stated beside the values
The target of assay [1] is Protein translocase subunit SecA (Escherichia coli (strain K12)) (UniProt P10408). In words: Assay to Identify E. coli SecA ATPase Inhibitors. The conditions noted are these: 30 µM. The assay is classed as functional.
Assay [2] has as its target T1, Ubiquitin-activating enzyme e1, putative (Leishmania donovani (strain BPK282A1)) (UniProt E9BSI1).
T1 sequence (whole entry): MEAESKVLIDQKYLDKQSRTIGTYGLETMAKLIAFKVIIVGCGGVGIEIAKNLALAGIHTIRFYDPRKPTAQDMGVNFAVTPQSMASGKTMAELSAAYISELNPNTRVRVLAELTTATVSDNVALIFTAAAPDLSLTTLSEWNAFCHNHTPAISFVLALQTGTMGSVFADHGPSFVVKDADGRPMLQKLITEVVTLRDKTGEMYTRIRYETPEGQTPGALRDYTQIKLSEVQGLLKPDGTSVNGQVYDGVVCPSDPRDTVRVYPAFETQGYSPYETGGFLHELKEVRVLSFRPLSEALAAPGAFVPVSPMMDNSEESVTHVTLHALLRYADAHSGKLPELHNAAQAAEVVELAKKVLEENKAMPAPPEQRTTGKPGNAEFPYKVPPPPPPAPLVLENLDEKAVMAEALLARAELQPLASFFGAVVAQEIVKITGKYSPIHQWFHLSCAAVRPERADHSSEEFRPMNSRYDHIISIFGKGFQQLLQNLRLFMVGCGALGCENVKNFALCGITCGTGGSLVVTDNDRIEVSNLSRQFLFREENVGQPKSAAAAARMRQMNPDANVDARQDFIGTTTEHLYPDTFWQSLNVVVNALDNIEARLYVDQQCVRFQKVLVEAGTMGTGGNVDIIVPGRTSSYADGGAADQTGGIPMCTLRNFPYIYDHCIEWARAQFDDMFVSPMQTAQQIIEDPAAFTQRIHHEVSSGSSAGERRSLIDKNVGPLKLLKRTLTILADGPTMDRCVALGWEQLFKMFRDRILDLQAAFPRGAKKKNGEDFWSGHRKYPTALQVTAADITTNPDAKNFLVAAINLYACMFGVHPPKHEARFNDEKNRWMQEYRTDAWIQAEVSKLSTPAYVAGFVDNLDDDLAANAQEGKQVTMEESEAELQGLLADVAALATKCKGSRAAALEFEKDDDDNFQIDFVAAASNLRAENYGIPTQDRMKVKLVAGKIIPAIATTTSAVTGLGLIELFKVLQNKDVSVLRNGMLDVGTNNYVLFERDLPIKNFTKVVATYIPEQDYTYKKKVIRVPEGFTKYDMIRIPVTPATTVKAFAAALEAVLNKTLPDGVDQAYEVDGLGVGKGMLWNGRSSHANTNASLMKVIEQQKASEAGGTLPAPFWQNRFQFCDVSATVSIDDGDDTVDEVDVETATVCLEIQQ
The assay can be described thus: Leishmania donovani Ubiquitin Activating Enzyme (LdE1). The assay is classed as functional. The following applies: 30 µM.

Assay [3] deals with AMP-activated protein kinase, AMPK (Homo sapiens) (UniProt P54646+O43741+P54619+Q9UGJ0+Q9Y478+Q13131+Q9UGI9). In words: AMP-dependent Kinase enzyme assay. An in vitro enzyme assay that detects ADP turnover that is directly proportional to AMPK activity. This uses naive AMPK that is activated during the assay with MK-8722. The following applies: 30 µM. The format is functional.

In assay [4] the target is Sialic acid-binding Ig-like lectin 9 (Homo sapiens) (UniProt Q9Y336). In words: Hs-Siglec9 ALPHAscreen SOP 20170721. The following applies: 10 µM. A general note: Bead proximity is the source of the signal in Alpha formats.
The subject of another assay is Trypanosoma cruzi. The assay can be described thus: Trypanosoma cruzi phosphomannomutase and mannose-1-phosphate guanylyltransferase assay. The assay is classed as functional. The conditions noted are these: 10 µM.
The target of assay [5] is T2, Arginase-2, mitochondrial (Homo sapiens) (UniProt P78540).
T2 sequence (whole entry): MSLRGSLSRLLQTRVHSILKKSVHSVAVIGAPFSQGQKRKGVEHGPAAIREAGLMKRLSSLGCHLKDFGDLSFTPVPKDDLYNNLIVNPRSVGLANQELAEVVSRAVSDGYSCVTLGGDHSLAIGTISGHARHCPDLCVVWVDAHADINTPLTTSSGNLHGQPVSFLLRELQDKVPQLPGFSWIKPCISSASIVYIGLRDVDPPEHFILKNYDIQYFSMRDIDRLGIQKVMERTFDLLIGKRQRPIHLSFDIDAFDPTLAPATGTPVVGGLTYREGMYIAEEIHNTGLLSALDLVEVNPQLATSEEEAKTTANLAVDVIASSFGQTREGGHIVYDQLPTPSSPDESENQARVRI
The assay can be described thus: in vitro enzyme assay to detect the production of urea directly proportional to the activity of Arginase II. Note: in the data most compounds retested in dose-response had high values. The assay is classed as functional.

Assay [6] has as its target T3, Proteasome subunit beta (Trypanosoma cruzi) (UniProt O96673).
T3 sequence (whole entry): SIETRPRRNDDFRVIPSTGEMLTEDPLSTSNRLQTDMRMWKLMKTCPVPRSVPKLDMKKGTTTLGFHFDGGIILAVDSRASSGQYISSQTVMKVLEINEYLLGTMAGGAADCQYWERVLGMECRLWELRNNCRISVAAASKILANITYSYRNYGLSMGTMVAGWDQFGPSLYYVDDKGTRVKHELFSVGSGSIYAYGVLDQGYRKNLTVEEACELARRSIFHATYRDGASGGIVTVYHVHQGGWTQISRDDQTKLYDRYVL
The assay can be described thus: Trypanosoma cruzi proteasome chymotrypsin-like activity (TcProtChymo) assay. Note: in the data most compounds retested in dose-response had high values. The assay is classed as functional. The following applies: 9.37 µM.

The species entered for a further assay is Homo sapiens. The assay can be described thus: To identify inhibition of the IFN signalling (Jak-Stat) pathway via expression of an eGFP reporter gene under the control of an IFN-stimulated response element (ISRE) containing MxA promoter. The assay is classed as functional. The conditions noted are these: 30 µM.
Assay [7] has as its target T4, Tyrosyl-tRNA synthetase, putative (Trypanosoma cruzi (strain CL Brener)) (UniProt Q4DSP6).
T4 sequence (whole entry): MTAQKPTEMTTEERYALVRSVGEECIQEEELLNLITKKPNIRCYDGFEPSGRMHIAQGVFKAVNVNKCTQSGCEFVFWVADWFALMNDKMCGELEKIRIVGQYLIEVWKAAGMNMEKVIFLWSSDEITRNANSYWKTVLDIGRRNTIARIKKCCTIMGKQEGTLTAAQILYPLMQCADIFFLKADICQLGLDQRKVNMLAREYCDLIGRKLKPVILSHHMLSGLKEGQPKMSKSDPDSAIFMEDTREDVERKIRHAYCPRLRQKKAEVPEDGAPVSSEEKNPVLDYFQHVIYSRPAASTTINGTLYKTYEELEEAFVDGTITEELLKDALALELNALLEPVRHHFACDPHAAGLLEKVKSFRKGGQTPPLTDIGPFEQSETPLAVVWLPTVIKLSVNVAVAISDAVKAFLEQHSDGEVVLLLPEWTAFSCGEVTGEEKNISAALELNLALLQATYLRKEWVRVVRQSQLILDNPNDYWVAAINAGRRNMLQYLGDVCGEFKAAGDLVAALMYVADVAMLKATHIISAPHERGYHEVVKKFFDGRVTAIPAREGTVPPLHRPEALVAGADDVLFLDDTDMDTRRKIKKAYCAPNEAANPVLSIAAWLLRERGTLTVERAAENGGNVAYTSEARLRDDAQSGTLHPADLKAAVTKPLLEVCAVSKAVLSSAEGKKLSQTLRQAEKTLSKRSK
In words: Trypanosoma cruzi tyrosyl tRNA synthetase (TcYRS) _High Tyrosine SOP. Note: in the data most compounds retested in dose-response had high values. The following applies: 30 µM. The assay is classed as functional.

The target of assay [8] is T4, Tyrosyl-tRNA synthetase, putative (Trypanosoma cruzi (strain CL Brener)). The assay can be described thus: Trypanosoma cruzi tyrosyl tRNA synthetase (TcYRS) SOP. The conditions noted are these: 30 µM. The format is functional.
The target of assay [9] is Chromo domain-containing protein 1 (Saccharomyces cerevisiae (strain ATCC 204508 / S288c) (Baker's yeast)) (UniProt P32657). The assay can be described thus: ScCHD-1 Enzyme Inhibition Assay. Note: in the data most compounds retested in dose-response had high values. The format is functional. The conditions noted are these: 30 µM.
Another assay concerns N/A. The assay can be described thus: Trypanosoma cruzi proteasome luciferase counter-screen. The format is functional. The conditions noted are these: 9.37 µM. (In general: Counterscreens check selectivity or assay interference.)

Sequence of Chromo domain-containing protein 1 (Saccharomyces cerevisiae (strain ATCC 204508 / S288c) (Baker's yeast)) (P32657 whole entry, the tested form may be a part): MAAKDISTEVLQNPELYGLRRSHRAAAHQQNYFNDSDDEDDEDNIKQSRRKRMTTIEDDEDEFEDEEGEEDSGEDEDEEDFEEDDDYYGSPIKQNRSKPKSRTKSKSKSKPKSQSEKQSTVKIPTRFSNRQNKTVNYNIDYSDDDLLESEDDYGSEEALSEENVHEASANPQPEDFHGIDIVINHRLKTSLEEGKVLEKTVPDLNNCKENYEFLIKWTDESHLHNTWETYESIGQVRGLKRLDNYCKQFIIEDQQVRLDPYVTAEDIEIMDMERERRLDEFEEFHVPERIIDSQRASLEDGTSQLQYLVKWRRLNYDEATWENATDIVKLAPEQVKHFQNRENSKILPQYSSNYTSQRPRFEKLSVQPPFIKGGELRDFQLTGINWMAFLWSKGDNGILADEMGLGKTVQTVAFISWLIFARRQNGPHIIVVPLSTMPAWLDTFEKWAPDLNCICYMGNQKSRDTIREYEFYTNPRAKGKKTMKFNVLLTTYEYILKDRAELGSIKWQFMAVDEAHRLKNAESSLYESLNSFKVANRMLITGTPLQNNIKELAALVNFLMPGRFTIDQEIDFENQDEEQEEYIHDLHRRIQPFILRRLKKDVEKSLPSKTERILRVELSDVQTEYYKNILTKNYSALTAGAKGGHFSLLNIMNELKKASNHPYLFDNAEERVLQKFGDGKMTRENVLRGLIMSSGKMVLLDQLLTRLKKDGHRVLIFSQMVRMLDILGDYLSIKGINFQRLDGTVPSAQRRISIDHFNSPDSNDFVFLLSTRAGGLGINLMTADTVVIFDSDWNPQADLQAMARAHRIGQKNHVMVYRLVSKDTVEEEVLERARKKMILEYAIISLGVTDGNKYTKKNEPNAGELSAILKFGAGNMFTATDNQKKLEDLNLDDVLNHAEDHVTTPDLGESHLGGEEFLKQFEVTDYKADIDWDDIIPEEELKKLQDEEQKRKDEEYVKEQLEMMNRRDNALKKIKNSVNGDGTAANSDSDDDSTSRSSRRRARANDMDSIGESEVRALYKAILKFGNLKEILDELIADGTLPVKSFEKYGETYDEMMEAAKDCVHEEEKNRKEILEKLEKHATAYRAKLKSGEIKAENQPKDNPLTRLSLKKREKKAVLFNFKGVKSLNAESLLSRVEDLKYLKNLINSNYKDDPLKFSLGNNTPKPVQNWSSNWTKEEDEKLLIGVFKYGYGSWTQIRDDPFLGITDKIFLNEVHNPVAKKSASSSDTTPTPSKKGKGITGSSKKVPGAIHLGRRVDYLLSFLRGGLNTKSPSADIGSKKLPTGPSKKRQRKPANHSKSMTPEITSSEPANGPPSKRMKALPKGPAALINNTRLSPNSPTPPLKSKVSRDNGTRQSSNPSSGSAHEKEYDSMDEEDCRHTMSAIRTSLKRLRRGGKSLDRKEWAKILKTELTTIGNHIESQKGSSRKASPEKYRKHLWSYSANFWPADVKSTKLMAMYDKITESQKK
Sequence of Protein translocase subunit SecA (Escherichia coli (strain K12)) (P10408 whole entry): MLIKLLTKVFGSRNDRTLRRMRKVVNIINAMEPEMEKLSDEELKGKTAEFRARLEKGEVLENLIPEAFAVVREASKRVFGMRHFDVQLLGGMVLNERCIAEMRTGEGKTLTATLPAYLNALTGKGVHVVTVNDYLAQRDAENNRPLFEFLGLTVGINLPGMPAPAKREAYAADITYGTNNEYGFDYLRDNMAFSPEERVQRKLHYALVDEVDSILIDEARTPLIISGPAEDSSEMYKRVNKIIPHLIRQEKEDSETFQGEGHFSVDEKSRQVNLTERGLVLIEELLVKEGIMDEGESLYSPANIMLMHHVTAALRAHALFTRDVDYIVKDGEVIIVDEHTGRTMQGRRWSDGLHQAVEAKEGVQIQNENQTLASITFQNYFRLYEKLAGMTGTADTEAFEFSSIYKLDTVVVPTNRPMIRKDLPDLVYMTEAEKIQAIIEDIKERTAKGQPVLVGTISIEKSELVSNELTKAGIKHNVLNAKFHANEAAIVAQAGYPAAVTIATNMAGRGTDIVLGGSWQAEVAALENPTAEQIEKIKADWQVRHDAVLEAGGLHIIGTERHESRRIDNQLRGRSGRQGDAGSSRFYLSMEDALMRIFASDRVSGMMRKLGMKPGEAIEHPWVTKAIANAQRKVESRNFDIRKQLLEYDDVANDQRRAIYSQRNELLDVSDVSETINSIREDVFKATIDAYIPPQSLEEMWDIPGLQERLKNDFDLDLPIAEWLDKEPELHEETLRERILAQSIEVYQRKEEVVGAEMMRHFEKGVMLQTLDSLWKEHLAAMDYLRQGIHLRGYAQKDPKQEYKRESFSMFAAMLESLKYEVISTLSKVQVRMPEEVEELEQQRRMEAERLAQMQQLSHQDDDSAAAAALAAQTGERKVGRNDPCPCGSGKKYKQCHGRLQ
Sequence of Sialic acid-binding Ig-like lectin 9 (Homo sapiens) (Q9Y336 whole entry): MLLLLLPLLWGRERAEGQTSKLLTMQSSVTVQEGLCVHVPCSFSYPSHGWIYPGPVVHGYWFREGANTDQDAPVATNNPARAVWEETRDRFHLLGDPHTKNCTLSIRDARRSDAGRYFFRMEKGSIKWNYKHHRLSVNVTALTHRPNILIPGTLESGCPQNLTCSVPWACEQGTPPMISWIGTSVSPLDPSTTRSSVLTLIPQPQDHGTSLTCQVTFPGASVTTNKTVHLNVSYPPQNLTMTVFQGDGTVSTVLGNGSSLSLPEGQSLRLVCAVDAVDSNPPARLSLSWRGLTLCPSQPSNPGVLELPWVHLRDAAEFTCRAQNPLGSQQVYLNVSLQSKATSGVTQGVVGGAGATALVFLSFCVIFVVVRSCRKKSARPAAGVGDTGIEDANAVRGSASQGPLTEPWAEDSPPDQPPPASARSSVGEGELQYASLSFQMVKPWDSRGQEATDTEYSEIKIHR

As for `COc1ccc(C2SC(C)=Nc3c2c(=O)[nH]n3C2CCCCC2)cc1O` (stereo not given), the Percent Effect in assay [1] is 1.71%; in assay [2] it was 17.3%; in [3] it was 0.637%; in assay [4], -1.4%; in the assay with Trypanosoma cruzi, 0.786%; in [5] (30 µM) it was -3.78%. The Percent Effect in assay [5] (33.3 µM) is -25.2%; in assay [6], 15.3%; in the assay filed under Homo sapiens, 39.9%; in assay [7] it was 43.4%; in [8] it was 48.7%; in [9] it was -12.8%.

For the compound `Cc1cc(C(=O)N2CCc3nnc(N)cc3C2)c(C)n1-c1cccnc1`, the Percent Effect was -9.46% in assay [1]; -46.8% in assay [2]; -58.5% in assay [3]; 7.86% in assay [4]; 0.923% with Trypanosoma cruzi; -2.37% in [5] (33.3 µM). The Percent Effect in [6] is 33.5% and 37.5% and 48.3%; in the assay on N/A, 14.7% and 15.2%; in the assay listed under Homo sapiens, 12.2%; in assay [7], 9.38%; in [8], 10.1%; in [9] it was -5.27%.

Consider `COc1ccc(CN2C[C@@H](N(C)Cc3ccco3)[C@H]3OCCC[C@H]32)cc1`, for which the Percent Effect in assay [1] was -4.13%; in [2], 5.33%; in assay [3], 8.07%; in [4] it was 3.01%; in the assay on Trypanosoma cruzi it was -5.71%; in assay [5] (30 µM), -8.11%. In addition, the Percent Effect in assay [5] (33.3 µM) was 0.699%; in [6] it was 11%; in the assay filed under Homo sapiens, 9.72%; in assay [7], 3.19%; in assay [8] it was 8.97%; in assay [9], -3.71%.

With `CNC(=O)[C@@H]1C[C@H]2CN(C(=O)c3ccco3)C[C@H]2N1C`, the Percent Effect was -1.85% in assay [1]; 2.67% in [2]; -2.42% in [3]; 4.75% in assay [4]; -3.67% with Trypanosoma cruzi; -9.19% in assay [5] (30 µM). For the same compound, the Percent Effect in assay [5] (33.3 µM) is -21%; in assay [6], 3.76%; in the assay listed under Homo sapiens it was -3.26%; in assay [7] it was 4.17%; in assay [8], 5%; in assay [9], -5.57%.

With `CC1=Nc2c(c(=O)[nH]n2C2CCCC2)C(c2cccc(O)c2)S1` (stereo not given), the Percent Effect in assay [1] was -2.38%; in assay [2] it was -1.33%; in assay [3], 11.5%; in assay [4], 2.03%; in the assay with Trypanosoma cruzi, 1.38%; in assay [5] (30 µM), -1.62%. In addition, the Percent Effect is -1.23% in assay [5] (33.3 µM); 11.3% in assay [6]; 36.2% in the assay filed under Homo sapiens; 14.8% in [7]; 20.5% in assay [8]; 0.661% in [9].
